NS3h inh CB: blocks HCV NS3 helicase binding to DNA | actives 1.6% (n = 16,000) | NS3h Cy5-dT15 DNA binding, fluorescence polarization | inhibition, % at 100 µM;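 active means inhibition above the average over every tested compound plus 3 SD, cut at about 40% in these data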
Cy5 interf NS3h: counter-screen for HCV NS3 helicase inhibitors: fluorescence interference. fluorescence interference ratio at 100 µM. Cy5-dT15 DNA with NS3h; actives lie on both sides; signal over control mean, under 1 quenches. actives 6% (n = 16,000);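 active means compound fluorescence over control fluorescence at most 0.8, a quencher, or at least a set upper limit, an enhancer; inactive means ratio between 0.8 and the set upper limit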
* hit, by the source's call. Shown are actives, neighbours in structure and some others; about 6.9% of the full set was active somewhere.

SMILES | NS3h inh CB | Cy5 interf NS3h
CCOC(=O)C1=C(C)N=c2s/c(=C\c3ccc(N(CC)CC)o3)c(=O)n2C1c1ccc(OC)c(OC)c1 (stereo not given) | 12 | 0.99
CC(=O)NC(NC(=S)Nc1cccc(Cl)c1)C(Cl)(Cl)Cl (stereo not given) | 19 | 1.2*
Cc1ccc(NCCC(=O)c2ccc(C)o2)cc1 | 10 | 0.98
COc1ccc(NC(=O)CSc2ncccn2)cc1 | 0 | 1.1
CC(=O)OCCCN1C(=O)c2ccc([N+](=O)[O-])cc2C1=O | -3 | 1
COc1ccc(C(O)(CNCc2ccccc2)c2ccc(Br)cc2)cc1 (stereo not given) | 16 | 0.73*
Cc1ccc(C(=O)Oc2ccc(C=C3C(=O)NC(=O)NC3=O)cc2)cc1 | 4 | 0.94
CCOc1ccc(/C=C2\C(=O)NC(=O)N(c3cccc(Br)c3)C2=O)cc1Cl | 13 | 1.2*
CC(=O)N=C1SC2CS(=O)(=O)CC2N1c1c(Cl)cccc1Cl (stereo not given) | 12 | 1.3*
COc1ccccc1C/C(N)=N\OC(=O)c1ccccc1OC | 2 | 1.1
C=CCOC(=O)C1=C(C)NC(C)=C(C(=O)OCC=C)C1c1ccc(C)cc1 | 18 | 0.84
COC(=O)c1ccccc1NC(=O)Cn1cnc([N+](=O)[O-])n1 | 7 | 0.69*
CCOC(=O)c1c(C)oc2c(Br)cc(NS(=O)(=O)c3ccccc3)cc12 | 14 | 0.97
O=C(O)CCN1C(=O)/C(=C/c2cccc(OCc3ccccc3)c2)SC1=S | 18 | 1.1
O=C(Nc1cccc(-c2nc3cc(Cl)ccc3o2)c1)c1ccc2c(c1)OCCO2 | 11 | 0.71*
CCc1c(C)nc2cc(-c3cccc(F)c3)[nH]n2c1=O | -4 | 1.2
Cc1cc(Cl)ccc1NC(=O)c1cccc(I)c1 | 9 | 0.87
CCOc1cc(OCC)cc(C(=O)Nc2ccc(C(=O)OC)cc2)c1 | 16 | 0.95
Cc1nnc(Nc2ccc3c(c2)ncn3C)c2ccccc12 | 12 | 1.2*
Cc1ccccc1CN1CCN(S(C)(=O)=O)CC1 | 10 | 0.96
CCc1ccc(N2C(=O)/C(=C/c3ccc(O)c(Cl)c3)C(=O)NC2=S)cc1 | 0 | 1.2
CCC(C)NCC(O)Cn1c2ccc(Cl)cc2c2cc(Cl)ccc21 (stereo not given) | 5 | 0.77*
Cc1ccccc1OCCCNCC1CCCO1 (stereo not given) | -14 | 1
Nc1nc(-c2ccc(Cl)cc2)c(-c2ccc([N+](=O)[O-])cc2)s1 | 5 | 0.99
CCc1cc2c(=O)c(-c3nc4ccccc4s3)c(C)oc2cc1OS(C)(=O)=O | 7 | 1.2*
SMILES | NS3h inh CB | Cy5 interf NS3h
O=C(Nc1ccc2c(c1)OCO2)c1ccc2c(c1)C(=O)N(CC1CCCO1)C2=O (stereo not given) | 23 | 0.94
CCOC(=O)C1=C(C)N=c2s/c(=C\c3ccc(N(C)C)o3)c(=O)n2C1c1cccs1 (stereo not given) | 4 | 1.2
CCOc1ccc(NC(=O)c2ccc(I)cc2)cc1 | 6 | 1.1
COCCCNC(=O)C(=O)NCCc1ccc(OC)cc1 | 13 | 0.74*
CCN(CC)C(=S)SCC(=O)Nc1cc(C)ccc1C | 16 | 1
COc1ccccc1-n1cnc2cc(Nc3nnc(C)c4ccccc34)ccc21 | -2 | 0.93
CC(=O)c1ccc2c(c1)c1ccccc1n2C | 18 | 0.98
O=C1c2cc(S(=O)(=O)Nc3ccncc3)ccc2-c2ccc(S(=O)(=O)Nc3ccncc3)cc21 | 15 | 0.92
Cc1cc(C)c(OCC(=O)Nc2cccc([N+](=O)[O-])c2)c(C)c1 | 12 | 1
CC(=O)c1ccc(Oc2ccc([N+](=O)[O-])cc2)cc1 | 10 | 0.64*
Cc1ccccc1NC(=O)C(=O)NCCc1ccccc1 | 1 | 1.1
Cc1c(Cl)cccc1NC(=O)c1cc2nc(-c3cccs3)cc(C(F)(F)F)n2n1 | -10 | 1.1
O=C1OC(c2ccccc2F)=N/C1=C\c1cccc(I)c1 | 2 | 1
c1ccc(NC2=Nc3cccc4cccc2c34)cc1 | 24 | 0.59*
CCOC(=O)c1sc(NC(=O)c2ccc(Cl)cc2Cl)nc1C | 9 | 0.64*
COC(=O)C1=C(C)N(c2ccccc2F)C(=O)/C1=C\c1ccc(F)cc1 | 17 | 1.1
O=C(Nc1nccs1)c1cccc(NC(=O)c2cccs2)c1 | 32 | 0.71*
Cc1ccc(C)c(Nc2nc3c(s2)CCCC3)c1 | 16 | 0.78*
COc1ccc(OC)c(/C=C2/C(=O)NN(c3ccc(C)cc3)C2=O)c1 | 7 | 0.95
O=C1C(=O)N(C2CCCCC2)C(=O)N1C1CCCCC1 | 4 | 1
Cc1ccc(/C=C/C(=O)Nc2ccc(Cl)cc2Cl)o1 | 26 | 0.92
COC(=O)c1ccc2c(c1O)C(=O)c1ccccc1C2=O | -8 | 0.8*
Cn1ccnc1/C=C(/OC(=O)c1ccc(Cl)cc1)c1ccc(Cl)cc1 | -4 | 0.98
O=C(CN1CCCCC1)NCC1COc2ccccc2O1 (stereo not given) | 3 | 1.1

Assay outcomes from PubChem.
